HCV inhibitor – inhibitors of hepatitis C virus infection; Potency, µM (doses to about 41.8 µM), without a hit: top-dose activity change, negative = inhibition, actives largely listed as inhibitors; AID 651820; hit rate 3.4% among 340,000; Huh7.5.1 HCVcc-Cre infection, luciferase reporter, 44 h; note: potency is the fitted concentration of half-maximal effect
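After 44 h co-culture of compound, cells and HCVcc-Cre (~0.5 moi), substrate is added for 15 min at room temperature and luciferase measured over 15 sec. Cells were seeded at 1,000/well and pre-cultured 4 h.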
Pf growth 96h – P. falciparum growth inhibition at 96 hour, primary screen for plastid delayed-death inhibitors | P. falciparum luciferase reporter growth, 96 h | Potency, µM (titrated, usually from 28.7 µM), for the others: at the highest dose activity change, negative = inhibition, most hits filed as inhibitors | hit rate 6.9% among 320,000 | AID 504834; note: potency is the fitted concentration of half-maximal effect
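P. falciparum expressing integrated firefly luciferase grown in erythrocytes (2% hematocrit, 0.05% parasitemia final) with compounds for 96 hours at 37 C, 5% CO2. Growth inhibition read as loss of luminescence after adding luciferase detection reagent.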
Pf growth 48h – inhibits P. falciparum growth in the first generation, 48 h; P. falciparum luciferase growth in erythrocytes, 48 h; AID 504832; Potency, µM (titrated, usually from 28.7 µM), inactives show at the highest dose activity change, negative = inhibition, usual class: inhibitors; hit rate 5.9% among 310,000; note: potency is the fitted concentration of half-maximal effect
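Erythrocytes infected with P. falciparum carrying an integrated firefly luciferase reporter (2% hematocrit, 0.1% parasitemia final) were exposed to compounds in RPMI 1640 with 0.5% Albumax at 37 C, 5% CO2. Growth inhibition was scored as reduced luminescence.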
HCMV inh – human cytomegalovirus inhibition; hit rate 4.5% among 410,000; AID 1259415; activity change, negative = inhibition, % at 57.5 µM; HFF cells, HCMV-luciferase reporter, 72 h; active compounds read low; in the data active = activity change below about -60%; inconclusive = no clear call, values can overlap the other calls; inactive = above about -39%
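HFF cells seeded 16 h at 37C, treated with compounds, infected with luciferase-reporter HCMV at MOI 1 PFU/cell; luciferase read at 72 h post infection, normalized to buffer-only and Salinomycin controls.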
* marks the source's active call; other numbers are inactive results; [ ] = remark or other dose. Most compounds without a hit are left out; they make up all but 13% or so of the library. Unless noted, calls come from the whole dose curve; as a rule, active = well fitted inhibition curve with a large enough effect; inconclusive = small, poorly fitted or top-dose-only effect, or another doubt; inactive = no such curve, though single readings can be large or run the other way. % is set by controls: 0 for no effect and ±100 for the full control effect.

`Cn1ccnc1SCCNC(=O)CCc1nnc(CCCCc2ccccc2)o1` gave HCV inhibitor 3%, Pf growth 96h inconclusive, Pf growth 48h -23% and HCMV inh 52.
Cn1c(N)c(C(=O)COC(=O)C2(c3cccc(F)c3)CCCC2)c(=O)n(C)c1=O was read as HCV inhibitor inconclusive, Pf growth 96h 13µM*, Pf growth 48h 7.4µM* and HCMV inh inconclusive.
`CC(C)CCNc1ncnc2c1nnn2Cc1ccccc1` gave HCV inhibitor 6%, Pf growth 96h 10µM*, Pf growth 48h -3% and HCMV inh 35.
For Cc1c(OCC(=O)NCC(O)c2ccccc2)ccc2c(-c3ccccc3)cc(=O)oc12 (centres undefined) the results were HCV inhibitor 32µM*, Pf growth 96h -15%, Pf growth 48h inconclusive and HCMV inh inconclusive.
Screening CCOC(=O)[C@H]1[C@H]2COc3ccc(Cl)cc3[C@@H]2N2C(=O)CN(Cc3ccc(C)cc3)C(=O)[C@@]12C returned HCV inhibitor inconclusive, Pf growth 96h inconclusive, Pf growth 48h 12µM* and HCMV inh 2.
Screening Cc1c(OCC(=O)NCc2ccccn2)ccc2c(-c3ccccc3)cc(=O)oc12 returned HCV inhibitor 12%, Pf growth 96h inconclusive, Pf growth 48h inconclusive and HCMV inh 4.
COc1ccc(CN(Cc2cccnc2)S(=O)(=O)c2ccc(-n3cnnn3)c(OC)c2)cc1 was read as HCV inhibitor -10%, Pf growth 96h 22%, Pf growth 48h 12µM* and HCMV inh -11.
CN=C1S/C(=C\c2ccc(Cl)cc2)C(=O)N1C was read as HCV inhibitor 11µM*, Pf growth 96h 56%, Pf growth 48h 17% and HCMV inh -12.
For CCc1ccc(NC(=O)c2ccc3c(c2)C(=O)N(CCOC)C3Nc2ccc(CC)cc2)cc1 (centres undefined) the results were HCV inhibitor -19%, Pf growth 96h inconclusive, Pf growth 48h inconclusive and HCMV inh -90*.
Screening COc1ccc(C2CC(=O)c3cc(OC)ccc3O2)cc1 (centres undefined) returned HCV inhibitor 4% and HCMV inh 21.
Screening Cc1ccc(N(C)S(=O)(=O)c2cccc(C(=O)Nc3nc4ccccc4[nH]3)c2)cc1 returned HCV inhibitor 11µM*, Pf growth 96h inconclusive, Pf growth 48h 12µM* and HCMV inh -87*.
`COc1cccc(C(=O)Nc2ccc3nc4n(c(=O)c3c2)CCCC4)c1` gave HCV inhibitor -29%, Pf growth 96h 78%, Pf growth 48h 13% and HCMV inh 25.
CCC(c1nnnn1C(C)(C)CC)N(CCCO)Cc1cc2cc(C)cc(C)c2[nH]c1=O (centres undefined) was read as HCV inhibitor 4%, Pf growth 96h 10µM*, Pf growth 48h 8.3µM* and HCMV inh 10.
Screening CCc1nc2nc(C)c(NS(=O)(=O)c3ccc(C)cc3)c(=O)n2[nH]1 returned HCMV inh 5.
Screening COCCN1C(=O)c2cc(C(=O)Nc3cccc(F)c3)ccc2C1Nc1cccc(F)c1 (centres undefined) returned HCV inhibitor inconclusive, Pf growth 96h inconclusive, Pf growth 48h -15% and HCMV inh -38.
`COc1ccc(CCNC(=O)CN2CCN(c3cccc(Cl)c3)CC2)cc1OC` gave HCV inhibitor 10µM*, Pf growth 96h inconclusive and HCMV inh 11.
For Cc1nn(CCCC(=O)NCc2ccccc2)c(=O)c2nn(-c3ccccc3)c(C)c12 the results were HCV inhibitor -10%, Pf growth 96h -2%, Pf growth 48h inconclusive and HCMV inh inconclusive.
CCOc1ccc(CNc2ccc(N3CCCC3)cc2)cc1 was read as HCV inhibitor -22%, Pf growth 96h -28%, Pf growth 48h 1.9µM* and HCMV inh 143.
For COc1ccc(NC(=O)CNC(c2ccccc2)c2ccccc2)cc1Cl the results were HCV inhibitor -15%, Pf growth 96h 0%, Pf growth 48h 0% and HCMV inh 56.
O=C(COc1ccc(S(=O)(=O)N2CCOCC2)cc1Cl)NC1CCCCC1 was read as HCV inhibitor 13%, Pf growth 96h -18%, Pf growth 48h inconclusive and HCMV inh 8.
For COc1ccc(C(C)N2CC34C=CC(O3)C(C(=O)OCC(C)C)C4C2=O)cc1 (centres undefined) the results were HCV inhibitor 0%, Pf growth 96h 15µM* and Pf growth 48h 9%.
For COc1ccc(-c2c(C(C)=O)c(C)n(C)c2C)cc1 the results were HCV inhibitor 6%, Pf growth 96h 12µM*, Pf growth 48h 25% and HCMV inh -18.
Screening O=C(Nc1cc(C(F)(F)F)ccc1Cl)c1cc(-c2ccc3c(c2)OCCO3)on1 returned HCMV inh 6.
Cc1cccc(-c2c3c(=O)n(C)c(=O)n(C)c3c3c(C)nc4ccccc4n23)c1 was read as HCMV inh 12.
Cc1ccc(C(C(=O)NC2CCCC2)N(Cc2ccc3c(c2)OCO3)C(=O)Cc2cccs2)cc1 (centres undefined) was read as HCV inhibitor inconclusive, Pf growth 96h -2%, Pf growth 48h 13µM* and HCMV inh 8.
Screening CN(C(=O)COc1coc(CN2CCN(c3ccccc3)CC2)cc1=O)c1ccccc1 returned HCV inhibitor -3%, Pf growth 96h 13µM*, Pf growth 48h -13% and HCMV inh -16.
Screening COc1ccc(C(=O)N/N=C/c2ccc(OC)c(COc3ccccc3)c2)cc1 returned HCV inhibitor inconclusive, Pf growth 96h inconclusive, Pf growth 48h 10% and HCMV inh 2.
For CC1(C(=O)NS(=O)(=O)c2ccccc2Cl)CCN1C(=O)COc1ccc(Cl)cc1 (centres undefined) the results were HCMV inh 16.
COc1ccccc1C(=O)Nc1ccc(S(=O)(=O)Nc2ncccn2)cc1 was read as HCMV inh 7.
For COc1ccc(C(CNC(=O)Cc2cc(OC)c(OC)c(OC)c2)N2CCCC2)cc1 (centres undefined) the results were HCV inhibitor -2%, Pf growth 96h inconclusive, Pf growth 48h inconclusive and HCMV inh 42.
CN(C)S(=O)(=O)c1ccc(N2CCCC2)c(C(=O)NC(c2ccccc2)c2ccccc2)c1 was read as HCV inhibitor inconclusive, Pf growth 48h 0.83µM* and HCMV inh -4.
`Cc1cc(OCC(=O)N2CCOCC2)c(C(C)C)cc1Cl` gave HCV inhibitor 7%, Pf growth 48h 2% and HCMV inh -26.
CC(C)(C)OC(=O)NCc1ccc(CNC(=O)c2nc[nH]c2C(=O)N2CCc3ccccc3C2)cc1 was read as HCV inhibitor inconclusive, Pf growth 96h inconclusive, Pf growth 48h inconclusive and HCMV inh 8.
For Cc1ccc(/C=N/N2CCN(c3ccccn3)CC2)cc1 the results were HCV inhibitor 4%, Pf growth 96h 68%, Pf growth 48h 86% and HCMV inh -28.
Screening CCOC(=O)c1sc2nc(C)nc(Nc3ccc(OC)cc3)c2c1C returned HCV inhibitor -25%, Pf growth 96h -1%, Pf growth 48h -3% and HCMV inh -67*.
Screening COc1ccc(-n2ccn(CC(=O)Nc3ccccc3C(F)(F)F)c(=O)c2=O)cc1OC returned HCMV inh 53.
`Cc1ccc(C(=O)NCC(=O)NC2CCCCCC2)cc1` gave HCV inhibitor -4%, Pf growth 96h inconclusive, Pf growth 48h 17% and HCMV inh -97*.
`COc1ccc(C(=O)CN2CCN(CCN3C(=O)c4cccc5cccc(c45)C3=O)CC2)cc1` gave HCV inhibitor 10µM* and HCMV inh -22.
